Results filed as inconclusive are left out. Calls of active or inactive are those of the source. Unless noted, calls follow the shape of the dose curve; as a rule, active = well fitted curve in the direction sought with a large enough effect in the repeat runs; inconclusive = weak or mixed curves; inactive = no such curve, though single readings can be large; an effect the other way counts as inactive or inconclusive.
Columns and labels:
[1] = molecular target: Progesterone receptor (Homo sapiens) (UniProt P06401); assay: qHTS assay to identify small molecule agonists of the progesterone receptor (PR) signaling pathway (AID 1346784; calls by dose curve; also: nearly all actives have a fitted effect of over 30% in size; also: potency is read from the fitted curve at half-maximal effect)
How it was run: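 Using charcoal-stripped serum (2%) to limit endogenous steroids, PR-UAS-bla HEK 293T cells received compounds for 16 hr at 37C after 6 hr plating; beta-lactamase FRET fluorescence was recorded following 2 hr substrate loading at room temperature.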

[2] = molecular target: Progesterone receptor (Homo sapiens) (UniProt P06401); assay: qHTS assay to identify small molecule antagonists of the progesterone receptor (PR) signaling pathway (AID 1346795; active = well fitted inhibition curve with a large enough effect in the signal ratio in the repeat runs, not every such curve was filed as active; the % refers to the signal ratio; also: potency is read from the fitted curve at half-maximal effect)
How it was run: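 Inhibition of R5020-induced (1 nM final) beta-lactamase reporter signal in PR-UAS-bla HEK293T cells was scored by FRET fluorescence after overnight (16 hr) compound treatment.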

[3] = qHTS assay to identify small molecule antagonists of the progesterone receptor (PR) signaling pathway - cell viability counter screen (AID 1346798); also: series mostly up to about 92 µM; nearly all actives have a fitted effect of over 50% in size
How it was run: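 ATP content as viability readout: CellTiter-Glo luminescence, 30 min room temperature, in PR-UAS-bla HEK293T cells after 16 hr compound/R5020 treatment at 37C and 5% CO2.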

[4] = qHTS assay to identify small molecule agonists of the progesterone receptor (PR) signaling pathway - cell viability counter screen (AID 1346799; calls by dose curve; also: nearly all actives have a fitted effect of over 45% in size)
How it was run: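 Cytotoxicity in PR-bla HEK293T cells: 16 h compound, 37C; CellTiter-Glo added post-FRET read; luminescence after 30 min RT.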

[5] = qHTS assay to identify small molecule antagonists of the TGF-beta/Smad signaling pathway - cell viability counter screen (AID 1346824); also: nearly all actives have a fitted effect of over 50% in size
How it was run: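 SBE-bla HEK 293T cells were plated overnight at 37 C, then given compounds in DMSO plus TGF-beta1 (added as 0.25 ng/mL solution) for 5 hr. After the bla read, CellTiter-Glo was added to the same wells and luminescence read after 30 min at room temperature.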

[6] = qHTS assay to identify small molecule agonists of the TGF-beta/Smad signaling pathway - cell viability counter screen (AID 1346829); also: top concentration of the series differs between compounds; nearly all actives have a fitted effect of over 45% in size
How it was run: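 SBE-bla HEK 293T cells plated overnight, compound exposure 5 hr at 37 C. Viability read in the same wells by CellTiter-Glo luminescence after 30 min at room temperature, following the beta-lactamase read.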

[7] = qHTS assay to identify small molecule agonists of the TGF-beta/Smad signaling pathway (AID 1346859; active = well fitted activation curve with a large enough effect in the signal ratio in the repeat runs, not every such curve was filed as active; the % refers to the signal ratio; also: series mostly up to about 77 µM)
How it was run: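 Stable Smad binding element-beta-lactamase HEK 293T cells; 5 hr compound exposure at 37 C under 5% CO2; 2 hr room-temperature substrate step; fluorescence excited at 405 nm, collected at 460 nm and 530 nm.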

[8] = Human pregnane X receptor (PXR) small molecule agonists, qHTS cell viability counter screen (AID 1346977); also: nearly all actives have a fitted effect of over 50% in size; also: potency is read from the fitted curve at half-maximal effect
How it was run: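 Readout is CellTiter-Fluor fluorescence from PXR-Luc HepG2 cells. Plated cells rested 5hr, then were treated with compounds for 24hr at 37C and 5% CO2, with reagent present during the last hour.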

[9] = molecular target: Thyrotropin-releasing hormone receptor (Homo sapiens) (UniProt P34981); assay: qHTS assay to identify small molecule antagonists of the thyrotropin-releasing hormone receptor (TRHR) signaling pathway (AID 1346877; active = well fitted inhibition curve with a large enough effect in the repeat runs, not every such curve was filed as active; also: series mostly up to about 51 µM)
How it was run: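 Calcium signal in dye-loaded TRHR/HEK293 cells; compounds added 5 min before TRH (1 nM final); fluorescence monitored 3 min at 1 s steps.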

[10] = molecular target: Thyrotropin-releasing hormone receptor (Homo sapiens) (UniProt P34981); assay: qHTS assay to identify small molecule agonists of the thyrotropin-releasing hormone receptor (TRHR) signaling pathway (AID 1346891; calls by dose curve; also: potency is read from the fitted curve at half-maximal effect;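 as to activation: HEK293 cells expressing TRHR with calcium dye readout; series mostly up to about 58 µM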)
How it was run: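 In 1536-format, 1500 TRHR-Hek293 cells per well grew 18 h, took up calcium dye for 2 h at 37 °C, received compound, and were read kinetically; 15-point titrations, triplicates.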

Measured: Potency

Chain of Thyrotropin-releasing hormone receptor (Homo sapiens) (P34981 whole entry, looked up): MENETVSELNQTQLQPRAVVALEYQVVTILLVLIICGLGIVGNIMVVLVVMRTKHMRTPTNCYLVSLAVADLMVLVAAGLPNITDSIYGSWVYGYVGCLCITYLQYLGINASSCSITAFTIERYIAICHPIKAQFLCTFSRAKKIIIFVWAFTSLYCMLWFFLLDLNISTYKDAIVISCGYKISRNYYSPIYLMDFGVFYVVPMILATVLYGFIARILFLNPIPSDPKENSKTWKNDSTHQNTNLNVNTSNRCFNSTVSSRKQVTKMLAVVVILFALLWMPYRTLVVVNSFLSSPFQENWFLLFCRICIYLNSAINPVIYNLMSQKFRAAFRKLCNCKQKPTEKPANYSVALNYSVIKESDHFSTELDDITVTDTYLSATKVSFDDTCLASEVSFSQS
Chain of Progesterone receptor (Homo sapiens) (P06401 whole entry, looked up): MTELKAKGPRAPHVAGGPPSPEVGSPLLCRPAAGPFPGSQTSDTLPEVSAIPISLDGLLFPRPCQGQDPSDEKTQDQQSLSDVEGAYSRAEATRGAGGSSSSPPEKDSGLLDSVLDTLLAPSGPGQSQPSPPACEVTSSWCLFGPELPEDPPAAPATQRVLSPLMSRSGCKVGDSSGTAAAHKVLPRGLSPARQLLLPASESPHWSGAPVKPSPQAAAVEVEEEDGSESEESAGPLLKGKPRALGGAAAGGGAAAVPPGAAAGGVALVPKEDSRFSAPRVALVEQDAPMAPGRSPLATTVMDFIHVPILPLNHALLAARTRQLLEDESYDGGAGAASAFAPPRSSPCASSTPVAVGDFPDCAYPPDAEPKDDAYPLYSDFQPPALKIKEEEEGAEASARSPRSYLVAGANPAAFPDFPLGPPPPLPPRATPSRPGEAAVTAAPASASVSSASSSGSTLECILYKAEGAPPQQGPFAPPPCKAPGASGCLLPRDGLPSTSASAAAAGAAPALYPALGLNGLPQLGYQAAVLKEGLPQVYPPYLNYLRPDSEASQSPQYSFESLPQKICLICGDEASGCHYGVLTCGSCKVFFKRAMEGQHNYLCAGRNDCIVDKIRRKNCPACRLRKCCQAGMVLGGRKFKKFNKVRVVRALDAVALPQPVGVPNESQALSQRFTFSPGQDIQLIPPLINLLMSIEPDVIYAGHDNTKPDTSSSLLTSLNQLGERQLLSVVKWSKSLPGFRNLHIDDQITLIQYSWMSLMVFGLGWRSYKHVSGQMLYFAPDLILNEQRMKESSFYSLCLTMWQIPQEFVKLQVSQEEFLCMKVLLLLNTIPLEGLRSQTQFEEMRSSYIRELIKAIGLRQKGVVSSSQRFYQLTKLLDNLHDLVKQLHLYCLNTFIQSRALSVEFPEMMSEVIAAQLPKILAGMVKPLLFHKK

O=C1CCCc2ccccc21
not listed: [9] | [10]
inactive: all other assays above

OCc1c2ccccc2cc2ccccc12
active: [2] 54.6 µM
not listed: [6]
inactive: all other assays above

CCN(O)CC
active: [8] 30 µM
not listed: [7] | [9] | [10]
inactive: all other assays above

CN1C(=O)CC(c2ccccc2)C1=O (configuration not stated)
not listed: [5] | [9] | [10]
inactive: all other assays above

O=C(CC(=O)C(F)(F)F)c1ccccc1
active: [1] 8.76 µM | [10] 39.5 µM
not listed: [6] | [9]
inactive: all other assays above

COc1cc(N)c(Cl)cc1C(=O)NC1CCN(Cc2ccccc2)CC1
not listed: [4] | [6] | [8]
inactive: all other assays above

CC(C)(C)C1CCCCC1=O (configuration not stated)
not listed: [5]
inactive: all other assays above

COc1ccccc1OCC(O)COC(N)=O (configuration not stated)
not listed: [5]
inactive: all other assays above

CCCCCCCOC(=O)CCC
inactive: [1] | [2] | [3] | [4] | [6] | [7]

CC(C)=CCCC(C)CCOC=O (configuration not stated)
not listed: [5]
inactive: all other assays above

OCC(CBr)(CBr)CBr
active: [2] 34.2 µM
not listed: [4] | [7] | [8]
inactive: all other assays above

CCCc1c2oc(C(=O)O)cc(=O)c2cc2c(=O)cc(C(=O)O)n(CC)c12
not listed: [6] | [9] | [10]
inactive: all other assays above

C[C@]12C(=O)OC(=O)[C@H]1[C@H]1C=C[C@@H]2C1
not listed: [5]
inactive: all other assays above

Cc1ccc(C=O)s1
not listed: [4]
inactive: all other assays above

CC(C)OC(C)C
not listed: [5] | [9] | [10]
inactive: all other assays above

Cc1ccc(C(C)C)cc1O
not listed: [5] | [9] | [10]
inactive: all other assays above

CC/C=C\CCOC(=O)CCCCC
not listed: [5]
inactive: all other assays above

Cn1cnc2c(F)c(Nc3ccc(Br)cc3Cl)c(C(=O)NOCCO)cc21
inactive: [1] | [2] | [3] | [5] | [6] | [7]

COC(=O)N[C@H](C(=O)N[C@@H](Cc1ccccc1)[C@@H](O)CN(Cc1ccc(-c2ccccn2)cc1)NC(=O)[C@@H](NC(=O)OC)C(C)(C)C)C(C)(C)C
not listed: [4]
inactive: all other assays above

CC1(O)CSC(C)(O)CS1 (configuration not stated)
not listed: [4] | [7]
inactive: all other assays above

CCCNC(C)(C)COC(=O)c1ccccc1
not listed: [5]
inactive: all other assays above

O=C1Nc2ccc([N+](=O)[O-])cc2C1=O
not listed: [5] | [8]
inactive: all other assays above

CCOC(=O)C(Br)c1ccccc1 (configuration not stated)
inactive: [1] | [2] | [3] | [4] | [5] | [8]

CCCCNc1cc(C(=O)O)cc(S(N)(=O)=O)c1Oc1ccccc1
not listed: [5]
inactive: all other assays above

C=CCc1cc(OC)c(O)c(C(=O)NCCO)c1
not listed: [6] | [9] | [10]
inactive: all other assays above

OCCN1CCN(CCO)CC1
not listed: [5]
inactive: all other assays above

CC(C)(C)c1ccc(OC(=O)c2ccccc2O)cc1
not listed: [6] | [9] | [10]
inactive: all other assays above

CC/C=C\CCOC(=O)C(C)C
not listed: [5]
inactive: all other assays above

CCCCCCn1c(=O)c2c(ncn2C)n(C)c1=O
inactive: [1] | [2] | [3] | [4] | [7] | [8]

From PubChem BioAssay (Tox21)
